Inconclusive results are not listed. Activity calls are given as the source filed them. Calls come from the whole dose curve; as a rule, active = well fitted cell-killing curve with a large enough effect; inconclusive = small, poorly fitted or top-dose-only effect; inactive = no such curve, though single readings can be large or run the other way.
Test: qHTS of pediatric cancer cell lines to identify multiple opportunities for drug repurposing: Primary screen for A673 cells (AID 1347092); note: nearly all actives have a fitted effect of over 45% in size
Details: A673 Ewing sarcoma viability, CellTiter-Glo ATP luminescence, 48 h; series mostly up to 46 µM
Summary of the method: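 Cell viability of A673 measured by CellTiter-Glo ATP luminescence after 48 hours compound exposure. Dilution series spanned 0.78 nM to 46 µM (MIPE, 11-point) or 0.59 nM to 46 µM (NPC, 8-point); bortezomib 2.3 uM positive control.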
Potency is the fitted concentration of half-maximal effect.

With `CCOC(=O)[C@H](CCc1ccccc1)N[C@@H](C)C(=O)N1[C@@H](C(=O)O)C[C@H]2CCC[C@@H]21` as the compound, how does the Potency read?
The Potency was 9.35 µM (active).

Which Potency does the source give for `Nc1ncn([C@@H]2O[C@H](CO)[C@@H](O)[C@@H]2O)c(=O)n1` here?
The Potency was 4.69 µM (active).

Which Potency does the source give for `COc1ccc2c(c1OC)C(=O)OC2[C@H]1c2c(cc3c(c2OC)OCO3)CCN1C` (stereo not given in full) here?
Its Potency is 0.0743 µM (active).

For `CCCCCN=C(N)NN=Cc1c[nH]c2ccc(OC)cc12`, which Potency is on record?
The Potency was 9.35 µM (active).

With `COc1cc(N2CCC(C(N)=O)CC2)ccc1Nc1nc(N)c(Cl)c(Nc2ccccc2S(=O)(=O)C(C)C)n1` as the compound, how does the Potency read?
The Potency was 1.18 µM (active).

For `COc1cc(CCc2cc(NC(=O)c3ccc(N4C[C@@H](C)N[C@@H](C)C4)cc3)n[nH]2)cc(OC)c1`, which Potency is on record?
The Potency was 14.8 µM (active).

With `NC(=O)Nc1cc(-c2ccc(CN3CCOCC3)cc2)sc1C(N)=O` as the compound, how does the Potency read?
The Potency was 5.9 µM (active).

With `CN(CC(=O)N(Cc1ccc(C2CCCCC2)cc1)c1ccc(C(=O)O)c(O)c1)S(=O)(=O)c1c(F)c(F)c(F)c(F)c1F` as the compound, how does the Potency read?
Its Potency is 9.35 µM (active).

With `FC(F)(F)c1ccc(Nc2nc3ccc(Oc4ccnc(-c5ncc(C(F)(F)F)[nH]5)c4)cc3[nH]2)cc1` as the compound, how does the Potency read?
Its Potency is 14.8 µM (active).

For `CC(C)NC[C@@H](C(=O)N1CCN(c2ncnc3c2[C@H](C)C[C@H]3O)CC1)c1ccc(Cl)cc1`, which Potency is on record?
The Potency was 11.8 µM (active).

Which Potency does the source give for `CN1CCc2c(c3ccccc3n2Cc2ccc(C(=O)NO)cc2)C1` here?
The Potency was 5.9 µM (active).

With `Oc1ccc([C@@H]2Oc3ccc(O)cc3[C@@H]3CCC[C@@H]32)cc1` as the compound, how does the Potency read?
The Potency was 9.35 µM (active).

For `COc1cc2c(cc1OC)[C@@H]1C(=O)c3ccc4c(c3O[C@@H]1CO2)C=CC(C)(C)O4`, which Potency is on record?
The Potency was 0.0743 µM (active).

For `NC(=O)N1CCC(CC(=O)N2CCC([C@H]3c4ncc(Br)cc4CCc4cc(Cl)cc(Br)c43)CC2)CC1`, which Potency is on record?
Its Potency is 14.8 µM (active).

With `c1ccc(CNc2nc(NCc3ccccc3)c3ccccc3n2)cc1` as the compound, how does the Potency read?
The Potency was 4.69 µM (active).

For `CS(=O)(=O)N1CCc2c(-c3cnc(N)nc3)nc(N3CCOCC3)nc21`, which Potency is on record?
The Potency was 0.935 µM (active).

Which Potency does the source give for `C#C[C@]1(O)CC[C@@H]2[C@@H]3CCc4cc(O)ccc4[C@H]3CC[C@@]21C` here?
Its Potency is 14.8 µM (active).

With `O=C(O)C=Cc1ccc(Cn2ccnc2)cc1` as the compound, how does the Potency read?
Its Potency is “inactive”.

For `Cc1cnn(C)c1C(=O)Nc1cc(Nc2ccc3c(C=Cc4ccccn4)n[nH]c3c2)ccc1F`, which Potency is on record?
The Potency was 14.8 µM (active).

With `C=CC[C@@H]1C=C(C)C[C@H](C)C[C@H](OC)[C@H]2O[C@@](O)(C(=O)C(=O)N3CCCC[C@H]3C(=O)O[C@H](C(C)=C[C@@H]3CC[C@H](O)[C@H](OC)C3)[C@@H](C)[C@@H](O)CC1=O)[C@@H](C)C[C@@H]2OC` as the compound, how does the Potency read?
The Potency was “inactive”.

For `COc1cc2c(cc1O)CCC1C2CC[C@@]2(C)C1CC[C@@H]2O` (stereo not given in full), which Potency is on record?
Its Potency is 3.72 µM (active).

With `COc1cccc2c1C(=O)c1c(O)c3c(c(O)c1C2=O)C[C@@](O)(C(C)=O)C[C@H]3O[C@H]1C[C@H](N)[C@H](O)[C@H](C)O1` as the compound, how does the Potency read?
Its Potency is 0.0469 µM (active).

Which Potency does the source give for `O=C(C=Cc1ccc(CN(CCO)CCc2c[nH]c3ccccc23)cc1)NO` here?
Its Potency is 0.235 µM (active).

For `C=CCNC1=C2C[C@@H](C)C[C@H](OC)[C@@H](O)[C@@H](C)C=C(C)[C@H](OC(N)=O)[C@@H](OC)C=CC=C(C)C(=O)NC(=CC1=O)C2=O`, which Potency is on record?
Its Potency is 1.48 µM (active).

Which Potency does the source give for `c1cc(N[C@@H]2CCNC2)nc(-c2cnc3ccc(-c4cn[nH]c4)cn23)c1` here?
The Potency was 2.96 µM (active).

For `COc1ccc(S(=O)(=O)Nc2cccnc2Nc2ccc(O)cc2)cc1`, which Potency is on record?
Its Potency is 0.235 µM (active).

With `C[C@H](NC(=O)C(C#N)=Cc1cccc(Br)n1)c1ccccc1` as the compound, how does the Potency read?
The Potency was 14.8 µM (active).

Which Potency does the source give for `COc1cc(C(=O)NC2CCN(C)CC2)ccc1Nc1ncc2c(n1)N(C1CCCC1)CCC(=O)N2C(C)C` here?
Its Potency is 2.96 µM (active).

Which Potency does the source give for `C=CC(=O)Nc1cc(NC(=O)c2ccc(C)c(NC(=O)c3ccno3)c2)cc(C(F)(F)F)c1` here?
Its Potency is 14.8 µM (active).

With `CC(C=CC1=C(C)CCCC1(C)C)=CC=CC(C)=CC(=O)Nc1ccc(O)cc1` as the compound, how does the Potency read?
The Potency was 2.7 µM (active).
